# Results filed as inconclusive are left out. A call without a number means that no potency is given here. Activity calls are given as the source filed them. Calls follow the shape of the dose curve; as a rule, active = well fitted inhibition curve with a large enough effect; inconclusive = small, poorly fitted or top-dose-only effect; inactive = flat fitted curve, though single readings scatter.
# Columns and labels:
# Experiment in all cases: qHTS profiling for inhibitors of Plasmodium falciparum proliferation (AID 504749); also: nearly all actives have a fitted effect of over 60% in size
# Details in all cases: P. falciparum in erythrocytes, SYBR Green DNA, 72 h; series mostly up to 28.7 µM
# CP260 = system: CP260
# Outline: (§1)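 P. falciparum-infected erythrocytes (0.3% parasitemia, 2.5% hematocrit) incubated with compound 72 h at 37 C, 5% CO2. Parasite DNA detected by SYBR Green after lysis, overnight at room temperature; normalised to 0.29 uM artemisinin and DMSO.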
# CP262 = system: CP262
# Outline: as §1
# CP265 = system: CP265
# Outline: as §1
# CP266 = system: CP266
# Outline: as §1
# CP268 = system: CP268
# Outline: as §1
# CP269 = system: CP269
# Outline: as §1
# CP286 = system: CP286
# Outline: as §1
# CP291 = system: CP291
# Outline: as §1
# CP297 = system: CP297
# Outline: as §1
# CP305 = system: CP305
# Outline: as §1
# Potency is read from the fitted curve at half-maximal effect.
SMILES,Potency (CP260),Potency (CP262),Potency (CP265),Potency (CP266),Potency (CP268),Potency (CP269),Potency (CP286),Potency (CP291),Potency (CP297),Potency (CP305)
C=C[C@@]1(C)CC(=O)[C@]2(O)[C@@]3(C)[C@@H](O)CCC(C)(C)[C@@H]3[C@H](O)[C@H](OC(C)=O)[C@@]2(C)O1,inactive,inactive,inactive,inactive,inactive,inactive,inactive,inactive,inactive,inactive
CNCCc1ccccn1,inactive,inactive,inactive,inactive,inactive,inactive,inactive,inactive,–,inactive
CN(Cc1ccc(C(C)(C)C)cc1)Cc1cccc2ccccc12,inactive,inactive,inactive,inactive,inactive,inactive,–,inactive,inactive,inactive
O=C(O)Cc1csc(-c2ccc(Cl)cc2)n1,inactive,inactive,inactive,inactive,inactive,inactive,inactive,inactive,inactive,inactive
CC1(COc2ccc(CC3SC(=O)NC3=O)cc2)CCCCC1 (stereo not given),inactive,inactive,inactive,inactive,inactive,inactive,inactive,inactive,–,inactive
CCCCCCCCCCCCCC[N+](C)(C)Cc1ccccc1,5010 nM (active),4260 nM (active),8910 nM (active),10700 nM (active),6750 nM (active),4780 nM (active),3160 nM (active),4780 nM (active),5360 nM (active),5360 nM (active)
NS(=O)(=O)Cc1noc2ccccc12,inactive,inactive,inactive,inactive,inactive,inactive,inactive,inactive,inactive,inactive
CC(=O)N[C@@H](CCC(=O)O)C(=O)O,inactive,inactive,inactive,inactive,inactive,inactive,inactive,–,inactive,inactive
Cc1cc(CC(=O)O)c(C)n1-c1ccc(Cl)cc1,inactive,inactive,inactive,inactive,inactive,inactive,inactive,inactive,–,inactive
CCCCCCCCNC(C)C(O)c1ccc(SC(C)C)cc1 (stereo not given),355 nM (active),2130 nM (active),1120 nM (active),1690 nM (active),1510 nM (active),1510 nM (active),1000 nM (active),1900 nM (active),–,2690 nM (active)
CCCCCCCCCCCCCC(=O)OC(C)C,inactive,inactive,inactive,inactive,inactive,inactive,inactive,inactive,–,inactive
CCCN(CCC)S(=O)(=O)c1ccc(C(=O)O)cc1,inactive,inactive,inactive,inactive,inactive,inactive,inactive,inactive,inactive,inactive
O=C(O)P(=O)(O)O,inactive,inactive,inactive,inactive,inactive,inactive,inactive,inactive,inactive,inactive
C#C[C@]1(O)CC[C@H]2[C@@H]3CCC4=Cc5oncc5C[C@]4(C)[C@H]3CC[C@@]21C,inactive,inactive,inactive,inactive,inactive,inactive,inactive,inactive,–,inactive
CC(C)=CCOc1ccc(/C=C/C(=O)c2ccc(OCC=C(C)C)cc2OCC(=O)O)cc1,inactive,inactive,inactive,inactive,inactive,inactive,inactive,inactive,inactive,inactive
O=C1C(O)=C(O)C(=O)C(O)=C1O,inactive,inactive,inactive,inactive,inactive,inactive,–,inactive,–,inactive
NCCNc1cccc2ccccc12,inactive,inactive,inactive,inactive,inactive,inactive,inactive,inactive,–,inactive
CC(=O)NO,inactive,inactive,inactive,inactive,inactive,inactive,inactive,inactive,inactive,inactive
CCOc1ccccc1C(N)=O,inactive,inactive,inactive,inactive,inactive,inactive,inactive,–,inactive,inactive
CCN(CC)CCNC(=O)c1cc(Br)c(N)cc1OC,inactive,inactive,inactive,inactive,inactive,inactive,inactive,inactive,–,inactive
Nc1ccc(S(=O)(=O)NCc2ccccc2)cc1,inactive,inactive,inactive,inactive,inactive,inactive,inactive,inactive,inactive,inactive
O=C(NC1CCN(CCc2c[nH]c3ccccc23)CC1)c1ccccc1,inactive,inactive,inactive,inactive,inactive,inactive,–,inactive,–,inactive
CN(C)CCC[C@@]1(c2ccc(F)cc2)OCc2cc(C#N)ccc21,inactive,inactive,inactive,inactive,inactive,–,inactive,inactive,–,inactive
COc1cc(C(=O)N2CCCCCCC2)cc(OC)c1OC,inactive,inactive,inactive,inactive,inactive,inactive,inactive,inactive,inactive,inactive
O=c1[nH]c(=O)n([C@H]2C[C@H](O)[C@@H](CO)O2)cc1F,inactive,inactive,inactive,inactive,inactive,inactive,inactive,inactive,inactive,inactive
CC(C)Nc1cccnc1N1CCN(C(=O)c2cc3cc(NS(C)(=O)=O)ccc3[nH]2)CC1,inactive,–,inactive,inactive,inactive,inactive,inactive,inactive,inactive,inactive
CCCCCN=C(N)N/N=C/c1c[nH]c2ccc(OC)cc12,5010 nM (active),inactive,4470 nM (active),–,–,13500 nM (active),–,13500 nM (active),–,–
O=C1C(=O)c2ccccc2C(O)=C1C1CCC(c2ccc(Cl)cc2)CC1 (stereo not given),0.8 nM (active),–,0.6 nM (active),6.4 nM (active),5.7 nM (active),5.1 nM (active),1.1 nM (active),6.4 nM (active),–,5.1 nM (active)
